# According to PubChem BioAssay (NCATS):
# Results filed as inconclusive are left out. Calls of active or inactive are those of the source. The call rests on the fitted dose curve; in most records, active means well fitted curve in either direction with a large enough effect (not every such curve was filed as active); inconclusive means small, poorly fitted or top-dose-only effect, or another doubt; inactive means flat fitted curve, though single readings scatter.
# Target: Mitogen-activated protein kinase 10 (Mus musculus) (UniProt Q61831)
# Test: JNK3 AlphaScreen Assay (AID 530);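 further: kinase came from lysate of stimulated human HepG2 cells; signal reports phosphorylation of biotinylated GST-cJun 1-79 at Ser73 with 10 µM ATP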
# Conditions: JNK3 lysate, c-Jun phosphorylation; series mostly up to 57.1 µM
# In short: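 Kinase buffer: 20 mM Tris-HCl pH 7.6, 10 mM MgCl2, 1 mM DTT, 0.1 mM Na3VO4, 0.01% Tween-20; ATP 10 uM. Substrate biotin-GST-cJun(1-79), enzyme from activated HepG2 lysates. Detection by Ser73 phospho-antibody AlphaScreen.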
row,Structure (SMILES),outcome
1,O=P(N[C@@H](c1ccccc1)[C@@H]1C[C@H]1CO)(c1ccccc1)c1ccccc1,inactive
2,COC(=O)[C@]1(C)C[C@H]1[C@H](NP(=O)(c1ccccc1)c1ccccc1)c1ccccc1,inactive
3,C[C@@H]1O[C@H](O[C@H]2C[C@@H](O)[C@]3(CO)[C@H]4[C@H](O)C[C@]5(C)[C@@H](C6=CC(=O)OC6)CC[C@@]5(O)[C@H]4CC[C@]3(O)C2)[C@@H](O)[C@H](O)[C@H]1O,inactive
4,CNC(=O)[C@@H]1C[C@H]1[C@@H](NP(=O)(c1ccccc1)c1ccccc1)c1ccccc1,inactive
5,c1ccc2ncccc2c1,inactive
6,O=C1C[C@@H]2OCC=C3CN4CC[C@]56c7ccccc7N1[C@H]5[C@@H]2[C@H]3C[C@@H]46,inactive
7,CCCC/C(C)=C/[C@@H](NP(=O)(c1ccccc1)c1ccccc1)c1ccccc1,inactive
8,COC(=O)[C@@H]1C[C@H]1[C@@H](NP(=O)(c1ccccc1)c1ccccc1)c1ccccc1,inactive
9,COc1ccc2c(c1OC)C(=O)O[C@@H]2[C@H]1c2cc3c(cc2CCN1C)OCO3,inactive
10,COC(=O)[C@H]1C[C@@H]1[C@H](NP(=O)(c1ccccc1)c1ccccc1)c1ccccc1,inactive
11,C=C(CC1(CNP(=O)(c2ccccc2)c2ccccc2)CC1)c1ccccc1,inactive
12,CC1N(P(=O)(c2ccccc2)c2ccccc2)CC(O)(c2ccccc2)CC12CC2 (centres undefined),inactive
13,COC(=O)[C@@]1(Cc2ccccc2)[C@H]2c3cc(C(=O)N(C)C)n(C)c3C[C@H]2CN1C(=O)c1ccccc1,inactive
14,CCCC/C=C/[C@@H](NP(=O)(c1ccccc1)c1ccccc1)c1ccccc1OC,inactive
15,COC(=O)[C@@H]1C[C@@]1(C)[C@@H](NP(=O)(c1ccccc1)c1ccccc1)c1ccccc1,inactive
16,CCCc1cc2c(n1Cc1ccco1)C(C)C1CN(C(=O)c3ccccc3)C(C)(C(=O)OC)C21 (centres undefined),inactive
17,CNC(=O)[C@H]1C[C@@H]1[C@H](NP(=O)(c1ccccc1)c1ccccc1)c1ccccc1,inactive
18,O=C(Oc1ccc([N+](=O)[O-])cc1)N1CCC(N2CCCCC2)CC1,inactive
19,C=C(C)c1ccccc1,inactive
20,C[C@@]1([C@@H](NP(=O)(c2ccccc2)c2ccccc2)c2ccccc2)C[C@H]1CCO,inactive
21,COC(=O)[C@@]1(Cc2ccccc2)[C@H]2c3cc(C(=O)N(C)C)[nH]c3C[C@H]2CN1C(=O)c1ccccc1,inactive
22,CCN1C[C@@]2(COC)[C@H](O)C[C@H](OC)[C@@]34[C@@H]5C[C@@]6(O)[C@H](OC(=O)c7ccccc7)[C@H]5[C@@](OC(C)=O)([C@H]([C@@H](OC)[C@H]23)[C@H]14)[C@H](O)[C@@H]6OC,inactive
23,COC(=O)[C@@H]1C[C@@H]1[C@@H](NP(=O)(c1ccccc1)c1ccccc1)c1ccccc1,inactive
24,C=C[C@@H]1C[C@@]1(C)[C@@H](NP(=O)(c1ccccc1)c1ccccc1)c1ccccc1,inactive
